Source: PubChem
This is a sample that favours compounds with a hit; in the whole collection about 2.9% have one here.
POLI inh: blocks human DNA polymerase iota activity; Potency, µM (series often up to 115 µM), actives largely listed as inhibitors; 1% of 390,000 active; Pol iota fluorescent replication assay, 10 min
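Pol iota at 10 nM preincubated 15 min with compounds at room temperature; reaction started with fluorescent substrate, 50 nM final. Fluorescence read kinetically at 0 and 10 min; buffer-only wells as negative control.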
POLB inh: DNA polymerase beta (human) inhibition. P06746. Pol beta primer extension/strand displacement, fluorescence kinetic. Potency, µM (series often up to 114 µM), usual class: inhibitors. 1.3% of 340,000 active. AID 485314
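Human Pol beta at 10 nM; strand-displacement substrate 50 nM final. Compound exposure 15 min at room temperature before start, reaction 10 min at room temperature.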
PI5P4K alpha inh: inhibitors of human PI5P4K alpha. P48426. PI5P4Kalpha enzyme, ADP-Glo luminescence, 60 min; active compounds read low. max response, %. 1.2% of 330,000 active. AID 652105; active = max response of -50% or lower; inconclusive = between -30% and -50%; inactive = -30% or higher; note: value at the top dose of about 77 µM
Target sequence (P48426 whole entry, looked up): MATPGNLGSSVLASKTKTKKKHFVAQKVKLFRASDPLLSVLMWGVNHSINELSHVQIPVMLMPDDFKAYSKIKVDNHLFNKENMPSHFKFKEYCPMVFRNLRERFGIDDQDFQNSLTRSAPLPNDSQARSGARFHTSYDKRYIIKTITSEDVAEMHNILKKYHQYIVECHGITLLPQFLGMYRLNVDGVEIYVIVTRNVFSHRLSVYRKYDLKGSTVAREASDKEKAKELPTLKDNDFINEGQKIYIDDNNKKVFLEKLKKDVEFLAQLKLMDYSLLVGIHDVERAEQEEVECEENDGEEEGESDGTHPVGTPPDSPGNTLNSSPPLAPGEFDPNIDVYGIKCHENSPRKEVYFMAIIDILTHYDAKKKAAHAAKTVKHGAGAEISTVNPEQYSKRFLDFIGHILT
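Controls without substrate or without enzyme flank wells where PI5P4Kalpha converts substrate using 5 microM ATP (final). Incubation lasts 60 minutes at room temperature; ADP formed is read by ADP-Glo luminescence.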
POLK inh: DNA polymerase kappa (human) inhibition | Q9UBT6 | purified Pol kappa, fluorescent DNA synthesis assay, 10 min | Potency, µM (highest dose often 107 µM), usual class: inhibitors | 0.53% of 400,000 active | AID 588579
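10 nM Pol kappa preincubated 15 min at room temperature with compounds, then reaction started with substrate at 50 nM final. Fluorescence read kinetically at 0 and 10 min; buffer-only wells served as negative control.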
ALOX12 inh: inhibitors of human 12S-lipoxygenase ALOX12; P18054; purified 12hLO, xylenol orange hydroperoxide absorbance; Potency, µM (titrated, usually from 108 µM), most hits filed as inhibitors; 1.1% of 580,000 active
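Hydroperoxide product was detected by ferrous iron/xylenol orange as the 573 to 405 nm absorbance ratio. Arachidonic acid at 40 uM (final) was turned over for 30 min at room temperature by 150 nM human 12hLO, pH 7.0 Hepes buffer, after 15 min compound preincubation.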
POLH inh: blocks human DNA polymerase eta activity. Potency, µM (titrated, usually from 114 µM), most hits filed as inhibitors. AID 588591. 1.2% of 390,000 active. recombinant Pol eta, fluorescent DNA replication assay. Q9Y253
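Fluorescent replication assay: 50 nM final substrate added after a 15 min room-temperature compound preincubation with 10 nM enzyme. Signal taken at 0 min and again at 10 min.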
A number is an active result; i = inactive; ? = inconclusive; nt = not tested or not shown; [ ] = another dose, or the depositor's remark. Unless noted, calls come from the whole dose curve; as a rule, active = well fitted inhibition curve with a large enough effect; inconclusive = small, poorly fitted or top-dose-only effect, or another doubt; inactive = no such curve, though single readings can be large or run the other way.

SMILES	POLI inh	POLB inh	PI5P4K alpha inh	POLK inh	ALOX12 inh	POLH inh
Cc1nn(Cc2ccc(Cl)c(Cl)c2)c(C)c1NC(=O)c1cc(-c2ccco2)on1	i	44.7µM	nt	i	?	i
O=C(N1CCC(Cc2ccccc2)CC1)C1(c2ccc(Cl)cc2)CCOCC1	nt	nt	nt	nt	i[6.33 µM]	nt
c1ccc(C2(c3ccccc3)CCCN(Cc3cscn3)C2)cc1	nt	nt	nt	nt	45µM	nt
COc1cccc(Nc2nc(-c3ccccc3)cs2)c1	nt	nt	nt	nt	1µM	nt
Cc1cc(C(=O)NC2CCCN(Cc3ccc(Cl)cc3)C2)c(C)o1 (centres undefined)	i	i	i	i	16µM	i
CN(C)CCNC(=S)NCc1cccs1	nt	nt	nt	nt	i	nt
O=C(Nc1nnc(C2=COCCO2)o1)c1ccc(Cl)cc1	i	i	i	i	40µM	i
Cc1cccc(N2CSC3=C(C#N)C(c4ccc(C)o4)CC(=O)N3C2)c1 (centres undefined)	nt	5µM	nt	nt	nt	nt
O=C(c1cnn(Cc2ccccc2Cl)c1)N1CCCN(S(=O)(=O)c2ccc(F)cc2)CC1	nt	nt	nt	nt	i	nt
Cc1cc(C(=O)CSc2nnnn2C)c(C)n1Cc1ccco1	79.4µM	?	i	i	i	i
COc1ccc(CCNC(=O)CSc2nc3sc(C(=O)O)c(C)c3c(=O)[nH]2)cc1OC	i	i	-71	i	i	i
O=c1c2c(O)cc(O)cc2oc2ccc(O)c(O[C@@H]3O[C@H](CO)[C@@H](O)[C@H](O)[C@H]3O[C@H]3O[C@H](CO)[C@@H](O)[C@H](O)[C@H]3O)c12	i	nt	i	i	i	i
COc1cccc(C(=O)Oc2ccc(C3SCCS3)cc2OC)c1	nt	nt	nt	nt	i	nt
CC1C(=O)Nc2ccc(-c3csc(NC4CCCC4)n3)cc21 (centres undefined)	nt	nt	nt	nt	16µM	nt
CCN(CC)CCNc1ncnc2c1[nH]c1ccc(OC)cc12	nt	i	nt	nt	nt	nt
Cc1ccc2nc(C)cc(C(=O)OC(C)C(=O)NCC(C)C)c2c1 (centres undefined)	nt	nt	nt	nt	i	nt
Cc1cccc(N/N=C/c2ccccc2O)c1	i	i	i	i	40µM	i
Cc1ccc(NC(=O)c2ccc([N+](=O)[O-])o2)cc1C	?	i	i	i	i	i
Cc1cc(=O)c2c(C)ccc(C)c2[nH]1	i	i	i	i	i	i
Cn1c(=O)n(CC(=O)O)c(=O)c2c3c(sc21)COC(C)(C)C3	nt	nt	nt	nt	i	nt
N#C/C(=C\C=C\c1ccco1)C(=O)NC1CCCCCC1	nt	nt	nt	nt	13µM	nt
COc1cc(/C=C2\SC(=Nc3ccccc3OC)NC2=O)ccc1O	i	i	?	i	?	i
COc1ccc(Cl)cc1NC(=O)CCn1nc(C)cc1C	?	32µM	nt	i	i	i
CC(C)CCn1nc(C(=O)NCc2ccc(Cl)cc2)c2ccccc2c1=O	nt	nt	nt	nt	i	nt
Cc1ccc(C)n1-c1sccc1C(=O)O	i	4µM	-83	0.89µM	nt	i
SMILES	POLI inh	POLB inh	PI5P4K alpha inh	POLK inh	ALOX12 inh	POLH inh
COc1ccc(CN(CCCC#N)C2CC2)cc1	nt	nt	nt	nt	i	nt
CN(CC(=O)Nc1ccc(Cl)cc1)C(=O)CCc1nc2sc3c(c2c(=O)[nH]1)CCCC3	28µM	nt	?	i	i	?
CCOc1cc(/C=C(/C#N)c2ccc(F)cc2)ccc1OCc1ccc(C(=O)O)o1	i	i	i	i	i	?
C#CCOc1c(/C=C\c2nc(O)c([N+](=O)[O-])c(=O)[nH]2)cc(Br)cc1OC	?	?	-68	i	i	35µM
CCc1nnc(N/N=C/c2ccccc2Cl)n1N	?	i	nt	i	i	i
Cc1c(Cl)cccc1NC(=O)CCS(=O)(=O)c1ccc(Br)s1	i	50µM	nt	?	i	i
COc1cccc(OCCn2cc(C(C)=O)c3ccccc32)c1	i	i	i	i	25µM	i
